Experimental data from the supplement of paper PMC9177965.
Values joined by “and” are separate entries in the source; they are usually repeats but may differ in a detail not shown here. Equal entries are not always repeated.

system: HT29 RNF43 G659fs (RNF43 659mut, CRISPR-edited); assay: cell viability activity relative to DMSO (negative = inhibition); higher = more viable cells (less growth inhibition); settings: 5 µM; 96 h
Method: (§1)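 Broad Repurposing Library primary screen at a single dose of 5 uM. HT29 sg-Ctrl and HT29 RNF43 G659fs CRISPR-edited isogenic cells were seeded at 2500 cells/well in 384-well plates in duplicate and treated for 96 h. Viability was read by CellTiter-Glo and reported as % activity relative to DMSO, with MG132 as the positive control (negative = growth inhibition).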

| SMILES | cell viability activity |
| --- | --- |
| Cc1ccccc1N(C)C(=O)c1ccc([S+]([O-])c2nccs2)c([N+](=O)[O-])c1 (stereo not given) | -49.2% |
| C[C@]1(O)C[C@@H](c2nc(-c3ccc4ccc(-c5ccccc5)nc4c3)c3c(N)nccn32)C1 | -32.5% |
| CN(C)C(=O)CCSC(SCCC(=O)O)c1cccc(/C=C/c2ccc3ccc(Cl)cc3n2)c1 (stereo not given) | -22.6% |
| OCCCNc1cc(-c2ccnc(Nc3cccc(Cl)c3)n2)ccn1 | -86.6% |
| Cc1ncc(NC(=O)c2ccc(CN3CCN(C)CC3)c(C(F)(F)F)c2)cc1Nc1nccc(-c2cccnc2)n1 | -33.9% |
| CC1(COc2ccc3c(c2)ncn3-c2ccc3cccc(N4CCC(N)CC4)c3n2)COC1 | -98.3% |
| COc1cc2ncnc(Nc3ccc(F)c(Cl)c3)c2cc1NC(=O)/C=C/CN1CCCCC1 | -93.1% |
| Cc1cc(Nc2ncc(Cl)c(Nc3ccccc3S(=O)(=O)C(C)C)n2)c(OC(C)C)cc1C1CCNCC1 | -97.2% |

system: HT29 sg-Ctrl (RNF43 wildtype); assay: as above; settings: 5 µM; 96 h
Method: as §1

| SMILES | cell viability activity |
| --- | --- |
| COc1cc(F)c(F)c(Nc2ccc(I)cc2F)c1NS(=O)(=O)C1(C[C@H](O)CO)CC1 | -78.3% |
| Cc1nc(C#Cc2ccnc(Cl)c2)c(C)n1-c1ccc(OC(F)(F)F)cc1 | -18.5% |
| C[C@H]1O[C@@H](O[C@H]2[C@@H](O)C[C@H](O[C@H]3[C@@H](O)C[C@H](O[C@H]4CC[C@@]5(C)[C@H](CC[C@@H]6[C@@H]5CC[C@]5(C)[C@@H](C7=CC(=O)OC7)CC[C@]65O)C4)O[C@@H]3C)O[C@@H]2C)C[C@H](O)[C@@H]1O | -93.4% |
| NNc1nncc2ccccc12 | -40.8% |
| O=C(NOCCO)c1cc(CN2OCCCC2=O)c(F)c(F)c1Nc1ccc(I)cc1F | -75% |
| COc1cc(N2CCC(N)CC2)ccc1Nc1ncc(Cl)c(-c2c[nH]c3ccccc23)n1 | -95.7% |
| CCCCCCCCN=c1ccn(CCCCCCCCCCn2ccc(=NCCCCCCCC)cc2)cc1 | -92.1% |
| COc1cc2nc(N3CCC(N4CCCCC4)CC3)nc(NC3CCCCCC3)c2cc1OC | -95.5% |
| C[C@H]1[C@H](OC(=O)CCC(=O)O)O[C@@H]2O[C@@]3(C)CC[C@H]4[C@H](C)CC[C@@H]1[C@@]24OO3 | -35.1% and -16.8% |
| CCCCCC(O)c1cccc(OCc2ccc3ccccc3n2)c1 (stereo not given) | -64% |
| CCCCCCCCNC(C)C(O)c1ccc(SC(C)C)cc1 (stereo not given) | -12.2% |
| COC(=O)N[C@@H](C)CNc1nccc(-c2cn(C(C)C)nc2-c2cc(Cl)cc(NS(C)(=O)=O)c2F)n1 | -72.4% |
| O=C(O)C[C@H](O)C[C@H](O)/C=C/c1c(C2CC2)nc2ccccc2c1-c1ccc(F)cc1 | -8.8% |
| Nc1c2ccccc2nc2ccccc12 | -86.8% |
| CNC(=O)c1nn(C)c2c1C(C)(C)Cc1cnc(Nc3ccc(N4CCN(C)CC4)cc3)nc1-2 | -74.1% |
| COc1cc(OC)c(/C=C/S(=O)(=O)Cc2ccc(OC)c(OP(=O)(O)O)c2)c(OC)c1 | -12.1% |
| O=C1NCCN1CCN1CCC(c2cn(-c3ccc(F)cc3)c3ccc(Cl)cc23)CC1 | -83.7% |
| Cn1cc(-c2ccncc2)c(-c2ccc(OCc3ccc4ccccc4n3)cc2)n1 | -38.8% |
| CN1CC[C@H](c2c(O)cc(O)c3c(=O)cc(-c4ccccc4Cl)oc23)[C@H](O)C1 | -87.7% |

| SMILES | cell viability activity |
| --- | --- |
| CSc1ccccc1Nc1nc(N2CCNCC2)nc2c(NCC3CC3)ncnc12 | -94.6% |
| COCCN1CCN(Cc2ccc(-c3n[nH]c4c3C(=O)c3c(NC(=O)NN5CCOCC5)cccc3-4)cc2)CC1 | -79.4% |
| CS(=O)(=O)N1CCc2c(-c3cnc(N)nc3)nc(N3CCOCC3)nc21 | -25.2% |
| CC(C)NC(=O)N1CC[C@H](NC2=Nc3cc(F)ccc3N(CC(F)F)c3ccc(Cl)cc32)C1 | -50.8% |
| CN(C)CCN1C(=O)c2cccc3cc(N)cc(c23)C1=O | -47.7% |
| CC(=O)c1cnc2ccc(-c3cc(Cl)c(O)c(Cl)c3)nc2c1N[C@H]1CC[C@H](CN(C)C)CC1 | -91.1% |
| Clc1cc(Cl)c(OCC#CI)cc1Cl | -23.2% |
| COC(=O)Nc1ccc(-c2nc(N3CCOCC3)c3cnn(C4CCN(Cc5cccnc5)CC4)c3n2)cc1 | -48.1% |
| Cc1c(-c2ccc(O)cc2)n(Cc2ccc(OCCN3CCCCCC3)cc2)c2ccc(O)cc12 | -93.1% |
| Cn1cnc2c(F)c(Nc3ccc(Br)cc3F)c(C(=O)NOCCO)cc21 | -82.9% |
| Cc1ccccc1N(C)C(=O)c1ccc([S+]([O-])c2nccs2)c([N+](=O)[O-])c1 (stereo not given) | -22.7% |
| C[C@]1(O)C[C@@H](c2nc(-c3ccc4ccc(-c5ccccc5)nc4c3)c3c(N)nccn32)C1 | -26.2% |
| CN(C)C(=O)CCSC(SCCC(=O)O)c1cccc(/C=C/c2ccc3ccc(Cl)cc3n2)c1 (stereo not given) | 5.04% |
| OCCCNc1cc(-c2ccnc(Nc3cccc(Cl)c3)n2)ccn1 | -86% |
| Cc1ncc(NC(=O)c2ccc(CN3CCN(C)CC3)c(C(F)(F)F)c2)cc1Nc1nccc(-c2cccnc2)n1 | -49% |
| CC1(COc2ccc3c(c2)ncn3-c2ccc3cccc(N4CCC(N)CC4)c3n2)COC1 | -98% |
| COc1cc2ncnc(Nc3ccc(F)c(Cl)c3)c2cc1NC(=O)/C=C/CN1CCCCC1 | -77.9% |
| Cc1cc(Nc2ncc(Cl)c(Nc3ccccc3S(=O)(=O)C(C)C)n2)c(OC(C)C)cc1C1CCNCC1 | -95% |
